Records with an inconclusive call do not appear. The source made the active and inactive calls. How the source made its calls: active means hit-call score of the fitted dose curve at least 0.9, where 1 is the maximum; inconclusive means response in the unintended direction; inactive means score below 0.9.
read-out: Glyceraldehyde-3-phosphate dehydrogenase (Homo sapiens) (UniProt P04406); experiment: CLD_GAPDH_6hr: CellzDirect (CLD) Gene Expression Assay for Baseline Control (Glyceraldehyde 3-phosphate dehydrogenase) at 6 hours (AID 2283681);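 further: active means increased signal relative to DMSO vehicle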
Procedure, shortened: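 Primary human hepatocytes from two donor preparations, dosed at multiple concentrations with 0.2% DMSO vehicle; GAPDH mRNA measured 6 h after dosing by chemiluminescent quantitative nuclease protection assay (qNPA) on denatured lysates. Serves as background control; cytotoxicity annotated by morphology.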

Glyceraldehyde-3-phosphate dehydrogenase (Homo sapiens), sequence (P04406 whole entry, looked up): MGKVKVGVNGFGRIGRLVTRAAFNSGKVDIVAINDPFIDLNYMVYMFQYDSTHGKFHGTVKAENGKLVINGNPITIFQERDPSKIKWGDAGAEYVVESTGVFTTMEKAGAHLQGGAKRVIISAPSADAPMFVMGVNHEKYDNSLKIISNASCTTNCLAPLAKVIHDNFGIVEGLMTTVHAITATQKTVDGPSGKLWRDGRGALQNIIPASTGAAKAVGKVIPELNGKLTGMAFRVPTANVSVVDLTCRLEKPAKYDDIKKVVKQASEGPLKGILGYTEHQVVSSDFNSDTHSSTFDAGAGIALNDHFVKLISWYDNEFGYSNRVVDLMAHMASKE

Structure (SMILES)	outcome
O=c1n(Cl)c(=O)n(Cl)c(=O)n1Cl	inactive
CS(=O)(=O)c1cc(C(F)(F)F)ccc1C(=O)c1cnoc1C1CC1	inactive
COP(=O)(OC)O/C(C)=C/C(=O)N(C)C	inactive
CC(C)Oc1cccc(NC(=O)c2ccccc2C(F)(F)F)c1	inactive
CO/N=C(/C1=NOCCO1)c1ccccc1Oc1ncnc(Oc2ccccc2Cl)c1F	inactive
CCOc1cc(C(C)(C)C)ccc1C1COC(c2c(F)cccc2F)=N1 (stereo not given)	inactive
O=C1C2CC=CCC2C(=O)N1SC(Cl)(Cl)Cl (stereo not given)	inactive
C=CCOC(=O)C(C)(C)OC(=O)c1cc(-n2c(=O)cc(C(F)(F)F)n(C)c2=O)ccc1Cl	inactive
Nc1c(Cl)c(Cl)nc(C(=O)O)c1Cl	inactive
CC(C)N1C(=O)c2ccccc2NS1(=O)=O	inactive
Clc1cccc(C(Cl)(Cl)Cl)n1	inactive
Clc1nc(Cl)nc(Nc2ccccc2Cl)n1	inactive
CCCCOCN(C(=O)CCl)c1c(CC)cccc1CC	inactive
CCNC(=O)NC(=O)C(C#N)=NOC	inactive
COP(=S)(OC)SCn1nnc2ccccc2c1=O	inactive
Cc1ccc(N=CN(C)C=Nc2ccc(C)cc2C)c(C)c1	inactive
O=C(O)c1c(Cl)ccc2cc(Cl)cnc12	inactive
Cc1cnc(C2=NC(C)(C(C)C)C(=O)N2)c(C(=O)O)c1 (stereo not given)	inactive

Structure (SMILES)	outcome
CC(C)(C)C(=O)C(Oc1ccc(Cl)cc1)n1cncn1 (stereo not given)	inactive
CC(C)C1(C)N=C(c2ncccc2C(=O)O)NC1=O (stereo not given)	inactive
O=P(O)(O)CCCl	inactive
CN=C=S	inactive
CSC(=O)c1c(C(F)F)nc(C(F)(F)F)c(C(=O)SC)c1CC(C)C	inactive
CCOc1nc(C(Cl)(Cl)Cl)ns1	inactive
CS(=O)(=O)c1ccc(C(=O)C2C(=O)CCCC2=O)c([N+](=O)[O-])c1	inactive
C=C(C)CN(CC)c1c([N+](=O)[O-])cc(C(F)(F)F)cc1[N+](=O)[O-]	inactive
Cn1c(-c2ccccc2)cc(-c2ccccc2)[n+]1C	inactive
COC(=O)N(C(=O)N1CO[C@@]2(C(=O)OC)Cc3cc(Cl)ccc3C2=N1)c1ccc(OC(F)(F)F)cc1	inactive
CCNP(=S)(OC)O/C(C)=C/C(=O)OC(C)C (stereo not given)	inactive
COP(=S)(OC)Oc1ccc([N+](=O)[O-])c(C)c1	inactive
N#CN=C1SCCN1Cc1ccc(Cl)nc1	inactive
COc1ccc(-c2ccccc2)cc1NNC(=O)OC(C)C	inactive
CC(C)NC(=O)N1CC(=O)N(c2cc(Cl)cc(Cl)c2)C1=O	inactive
OC(c1ccc(Cl)cc1)(c1ccc(Cl)cc1)C(Cl)(Cl)Cl	inactive
CC1(C)CON(Cc2ccccc2Cl)C1=O	inactive

— PubChem BioAssay (EPA / NIEHS)
